Test results as given in PubChem BioAssay (EPA / NIEHS).
Activity calls are given as the source filed them. How the source made its calls: active means hit-call score of the fitted dose curve at least 0.9, where 1 is the maximum; inactive means score below 0.9.

Experiments:
Conditions in all cases: mRNA level, 48 h; actives raise or lower the signal
[1] = read-out: Apolipoprotein A-V (APOA5) gene, APOA5 (gene 116519); test: LTEA_HepaRG_APOA5: Life Technologies and Expression Analysis (LTEA) Assay for Apolipoprotein A-V (APOA5) gene using HepaRG (AID 2283474)
Outline: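 Differentiated human HepaRG cells were exposed in duplicate for 48 h to eight half-log concentrations from 100 uM in 0.5% DMSO. APOA5 mRNA was quantified by TaqMan qRT-PCR, normalized to ACTB, GAPDH and POLR2A, and fitted bidirectionally against DMSO.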

[2] = read-out: Apoptosis regulator Bcl-2 (Homo sapiens) (UniProt P10415); test: LTEA_HepaRG_BCL2: Life Technologies and Expression Analysis (LTEA) Assay for Bcl-2 gene using HepaRG (AID 2283475)
Outline: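 Plated human HepaRG cells are exposed to test chemicals for 48 h across eight concentrations from 100 uM downward in half-log steps (0.5% DMSO). BCL2 expression is then measured by qRT-PCR with housekeeping normalisation and fitted bidirectionally against vehicle.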

[3] = read-out: Bcl-2 (BID) gene, BID (gene 637); test: LTEA_HepaRG_BID: Life Technologies and Expression Analysis (LTEA) Assay for Bcl-2 (BID) gene using HepaRG (AID 2283476)
Outline: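 Cells are plated, cultured 48 h, switched to serum-free induction medium, then dosed 48 h (100 uM top, half-log steps, 0.5% DMSO). RNA is isolated and BID expression read by qRT-PCR.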

Caspase-3 (Homo sapiens) = Caspase-3 (Homo sapiens) (UniProt P42574); test: LTEA_HepaRG_CASP3: Life Technologies and Expression Analysis (LTEA) Assay for cysteine-aspartic acid protease (CASP3) using HepaRG (AID 2283477)
Sequence of Caspase-3 (Homo sapiens) (P42574 whole entry, looked up): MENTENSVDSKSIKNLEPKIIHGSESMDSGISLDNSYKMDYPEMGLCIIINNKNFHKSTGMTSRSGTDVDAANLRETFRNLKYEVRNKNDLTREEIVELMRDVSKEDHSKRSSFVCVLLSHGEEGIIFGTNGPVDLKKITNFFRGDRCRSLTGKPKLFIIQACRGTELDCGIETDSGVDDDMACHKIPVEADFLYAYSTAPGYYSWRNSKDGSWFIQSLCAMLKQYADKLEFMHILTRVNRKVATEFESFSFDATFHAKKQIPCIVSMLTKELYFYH
Outline: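 Differentiated human HepaRG cells in serum-free induction medium were exposed 48 h to 8-point half-log concentrations from 100 uM (0.5% DMSO vehicle). CASP3 mRNA was measured by qRT-PCR, normalised to ACTB, GAPDH and POLR2A, with bidirectional fitting against DMSO.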

[4] = read-out: Cytochrome P450 (CYP24A1), CYP24A1 (gene 1591); test: LTEA_HepaRG_CYP24A1: Life Technologies and Expression Analysis (LTEA) Assay for Cytochrome P450 (CYP24A1) using HepaRG (AID 2283478)
Outline: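 Differentiated HepaRG cells, pre-cultured 48 h, were exposed in duplicate for 48 h in serum-free induction medium to 8 half-log concentrations (top 100 uM, 0.5% DMSO). CYP24A1 mRNA was quantified by TaqMan qRT-PCR, normalized to ACTB/GAPDH/POLR2A, fitted bidirectionally versus DMSO.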

[5] = read-out: Cytochrome P450 (CYP1A2), CYP1A2 (gene 1544); test: LTEA_HepaRG_CYP1A2: Life Technologies and Expression Analysis (LTEA) Assay for Cytochrome P450 (CYP1A2) using HepaRG (AID 2283479)
Outline: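 Differentiated human HepaRG cells in serum-free induction medium were exposed in duplicate for 48 h to 8-point half-log concentrations up to 100 uM in 0.5% DMSO. CYP1A2 mRNA measured by qRT-PCR, normalized to ACTB, GAPDH, POLR2A; bidirectional fit vs DMSO.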

[6] = read-out: cysteine-aspartic acid protease (CASP8), CASP8 (gene 841); test: LTEA_HepaRG_CASP8: Life Technologies and Expression Analysis (LTEA) Assay for cysteine-aspartic acid protease (CASP8) using HepaRG (AID 2283480)
Outline: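 CASP8 transcript measured by TaqMan qRT-PCR with ACTB/GAPDH/POLR2A normalization, after 48 h chemical exposure of HepaRG cells in serum-free induction medium. Eight concentrations, top 100 uM, half-log steps, 0.5% DMSO vehicle; fits in both directions versus DMSO.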

[7] = read-out: Cytochrome P450 (CYP2B6), CYP2B6 (gene 1555); test: LTEA_HepaRG_CYP2B6: Life Technologies and Expression Analysis (LTEA) Assay for Cytochrome P450 (CYP2B6) using HepaRG (AID 2283481)
Outline: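 Differentiated HepaRG cells, serum-free induction medium, exposed 48 h in duplicate to 8-point half-log concentrations from 100 uM in 0.5% DMSO. CYP2B6 mRNA by qRT-PCR, normalized to ACTB, GAPDH, POLR2A; bidirectional fit versus DMSO.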

[8] = read-out: Cytochrome P450 2C19 (Homo sapiens) (UniProt P33261); test: LTEA_HepaRG_CYP2C19: Life Technologies and Expression Analysis (LTEA) Assay for CYP2C19 using HepaRG (AID 2283482)
Outline: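 Differentiated human HepaRG cells were exposed for 48 h in serum-free induction medium to 8 concentrations (top 100 uM, half-log steps, 0.5% DMSO). CYP2C19 mRNA was measured by qRT-PCR, normalized to ACTB/GAPDH/POLR2A, and fitted bidirectionally against DMSO.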

CYP2C8 (gene 1558) = test: LTEA_HepaRG_CYP2C8: Life Technologies and Expression Analysis (LTEA) Assay for CYP2C8 using HepaRG (AID 2283483)
Outline: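 CYP2C8 expression measured by TaqMan qRT-PCR and normalized to three housekeeping genes. HepaRG cultures were treated for 48 h with an eight-point half-log series topping at 100 uM, vehicle 0.5% DMSO, duplicates; fitted both directions against DMSO.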

CYP2C9 (gene 1559) = test: LTEA_HepaRG_CYP2C9: Life Technologies and Expression Analysis (LTEA) Assay for CYP2C9 using HepaRG (AID 2283484)
Outline: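 CYP2C9 transcript level, quantified by TaqMan qRT-PCR against three housekeeping genes, was fitted bidirectionally relative to 0.5% DMSO. HepaRG cultures were treated 48 h, in duplicate, at eight half-log concentrations topping at 100 uM.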

CYP2E1 (gene 1571) = test: LTEA_HepaRG_CYP2E1: Life Technologies and Expression Analysis (LTEA) Assay for CYP2E1 using HepaRG (AID 2283485)
Outline: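 Readout is qRT-PCR of CYP2E1 mRNA, normalized to three housekeeping genes and fitted bidirectionally against 0.5% DMSO. HepaRG cells were dosed 48 h at eight concentrations, highest 100 uM with half-log dilutions.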

CYP4A11 (gene 1579) = test: LTEA_HepaRG_CYP4A11: Life Technologies and Expression Analysis (LTEA) Assay for CYP4A11 using HepaRG (AID 2283486)
Outline: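 Differentiated HepaRG cells, serum-free induction medium, exposed 48 h in duplicate to 8-point half-log series from 100 uM in 0.5% DMSO. CYP4A11 mRNA measured by qRT-PCR, normalized to ACTB, GAPDH, POLR2A; bidirectional fit versus DMSO.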

[9] = read-out: Cytochrome P450 3A4 (Homo sapiens) (UniProt P08684); test: LTEA_HepaRG_CYP3A4: Life Technologies and Expression Analysis (LTEA) Assay for CYP3A4 using HepaRG (AID 2283487)
Outline: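 Differentiated HepaRG cells in serum-free induction medium exposed in duplicate for 48 h to 8 half-log concentrations up to 100 uM in 0.5% DMSO. CYP3A4 mRNA measured by qRT-PCR normalized to ACTB, GAPDH and POLR2A; bidirectional fit versus DMSO.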

[10] = read-out: DNA damage-inducible transcript 3 (DDIT3), DDIT3 (gene 1649); test: LTEA_HepaRG_DDIT3: Life Technologies and Expression Analysis (LTEA) Assay for DNA damage-inducible transcript 3 (DDIT3) using HepaRG (AID 2283488)
Outline: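 Cells are human HepaRG liver cells treated for 48 h with eight half-log concentrations up to 100 uM in 0.5% DMSO. Transcript levels come from qRT-PCR normalized to three housekeeping genes, with activity fitted in both directions relative to vehicle.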

[11] = read-out: Early growth response protein 1 (EGR1) transcription factor, EGR1 (gene 1958); test: LTEA_HepaRG_EGR1: Life Technologies and Expression Analysis (LTEA) Assay for Early growth response protein 1 (EGR1) transcription factor using HepaRG (AID 2283490)
Outline: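 EGR1 transcript levels quantified by qRT-PCR (Fluidigm arrays) against three housekeeping genes after 48 h chemical exposure of HepaRG cells. Eight-point half-log series topping at 100 uM, 0.5% DMSO vehicle, analyzed for gain or loss.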

[12] = read-out: Ezrin (EZR), EZR (gene 7430); test: LTEA_HepaRG_EZR: Life Technologies and Expression Analysis (LTEA) Assay for Ezrin (EZR) using HepaRG (AID 2283491)
Outline: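 Differentiated human HepaRG cells, 48 h after plating, were exposed in serum-free induction medium for 48 hours to eight half-log concentrations up to 100 uM in 0.5% DMSO. EZR mRNA was measured by TaqMan qRT-PCR, normalized to ACTB, GAPDH and POLR2A, and fitted bidirectionally against DMSO.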

[13] = read-out: Cytochrome P450 3A7 (Homo sapiens) (UniProt P24462); test: LTEA_HepaRG_CYP3A7: Life Technologies and Expression Analysis (LTEA) Assay for CYP3A7 using HepaRG (AID 2283492)
Outline: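 HepaRG cells plated 48 h, then dosed in serum-free induction medium for 48 h at 8 concentrations (top 100 uM, half-log steps, 0.5% DMSO). CYP3A7 mRNA by qRT-PCR, normalised to ACTB/GAPDH/POLR2A; bidirectional fit versus DMSO.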

Measured: AC50

Sequence of Cytochrome P450 2C19 (Homo sapiens) (P33261 whole entry, looked up): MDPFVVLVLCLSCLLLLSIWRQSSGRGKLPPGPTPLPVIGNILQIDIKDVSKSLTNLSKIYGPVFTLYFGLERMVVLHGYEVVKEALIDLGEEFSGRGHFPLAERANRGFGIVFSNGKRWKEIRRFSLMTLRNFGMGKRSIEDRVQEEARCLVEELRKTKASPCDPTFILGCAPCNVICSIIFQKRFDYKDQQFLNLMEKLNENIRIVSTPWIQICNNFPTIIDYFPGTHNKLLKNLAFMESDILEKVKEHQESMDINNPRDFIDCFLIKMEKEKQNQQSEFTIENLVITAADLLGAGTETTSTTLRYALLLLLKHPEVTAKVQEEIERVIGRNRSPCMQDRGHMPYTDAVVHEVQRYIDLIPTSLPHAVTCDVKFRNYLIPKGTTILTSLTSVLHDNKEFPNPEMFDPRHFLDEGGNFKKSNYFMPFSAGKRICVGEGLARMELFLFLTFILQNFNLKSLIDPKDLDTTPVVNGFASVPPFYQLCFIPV
Sequence of Apoptosis regulator Bcl-2 (Homo sapiens) (P10415 whole entry, looked up): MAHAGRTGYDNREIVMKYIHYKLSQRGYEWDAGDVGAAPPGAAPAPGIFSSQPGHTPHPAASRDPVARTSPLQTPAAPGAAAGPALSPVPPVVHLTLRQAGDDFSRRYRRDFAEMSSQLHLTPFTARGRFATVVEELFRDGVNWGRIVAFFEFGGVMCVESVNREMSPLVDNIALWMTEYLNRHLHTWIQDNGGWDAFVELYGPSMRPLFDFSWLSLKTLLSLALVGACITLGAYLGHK
Sequence of Cytochrome P450 3A4 (Homo sapiens) (P08684 whole entry, looked up): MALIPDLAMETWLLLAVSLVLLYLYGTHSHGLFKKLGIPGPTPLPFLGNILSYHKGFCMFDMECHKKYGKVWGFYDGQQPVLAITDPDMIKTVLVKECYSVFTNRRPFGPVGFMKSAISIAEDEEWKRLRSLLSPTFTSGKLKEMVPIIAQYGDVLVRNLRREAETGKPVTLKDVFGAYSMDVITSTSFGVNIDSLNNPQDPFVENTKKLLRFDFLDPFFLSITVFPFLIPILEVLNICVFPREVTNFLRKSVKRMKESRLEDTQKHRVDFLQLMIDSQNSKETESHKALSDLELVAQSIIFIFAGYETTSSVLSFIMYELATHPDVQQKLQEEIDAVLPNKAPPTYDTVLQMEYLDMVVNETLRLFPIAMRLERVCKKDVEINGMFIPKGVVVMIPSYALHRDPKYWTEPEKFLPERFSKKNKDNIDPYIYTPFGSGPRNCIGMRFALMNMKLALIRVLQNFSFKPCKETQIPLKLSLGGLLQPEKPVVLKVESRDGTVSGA
Sequence of Cytochrome P450 3A7 (Homo sapiens) (P24462 whole entry, looked up): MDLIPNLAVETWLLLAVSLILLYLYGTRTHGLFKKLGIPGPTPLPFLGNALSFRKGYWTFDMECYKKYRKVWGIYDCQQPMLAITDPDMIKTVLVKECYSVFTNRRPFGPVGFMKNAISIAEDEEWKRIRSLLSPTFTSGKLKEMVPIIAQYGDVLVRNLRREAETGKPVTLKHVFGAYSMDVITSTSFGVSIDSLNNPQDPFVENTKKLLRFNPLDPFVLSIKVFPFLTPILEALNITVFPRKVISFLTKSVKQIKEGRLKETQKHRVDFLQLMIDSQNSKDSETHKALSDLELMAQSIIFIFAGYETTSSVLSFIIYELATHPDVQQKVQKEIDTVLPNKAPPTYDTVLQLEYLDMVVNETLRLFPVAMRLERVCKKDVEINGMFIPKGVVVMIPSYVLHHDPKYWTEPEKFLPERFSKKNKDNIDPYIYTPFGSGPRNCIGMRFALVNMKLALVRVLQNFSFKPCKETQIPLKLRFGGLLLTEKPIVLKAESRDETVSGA

c1cc[n+]2c(c1)-c1cccc[n+]1CC2
active: [5] 12.4 µM
inactive: all other assays above
